# A selection: hits, their analogues and other compounds. The true share with any hit is near 3.6%.
# Rango complex inh: qHTS Assay for Inhibitors of Rango (Ran-regulated importin-beta cargo) - Importin beta complex formation | 340,000 tested, 0.031% active | Importin subunit beta-1 (Homo sapiens), Q14974 | Rango CFP/YFP FRET sensor + importin beta, 45 min | Potency, µM (titrated, usually from 92.2 µM), for inactives: at the top dose inhibition of complex formation; calls by dose curve;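 note: potency is the fitted concentration of half-maximal effect; 0% = DMSO wells and 100% = buffer wells lacking importin beta; nearly all actives have a fitted effect of over 15% in size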
#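 Inhibition scored from the CFP 486 nm/YFP 530 nm FRET ratio 45 min after adding 0.125 microM importin beta to 50 nM Rango biosensor preincubated 5 min with compound (room temperature, PBS with DTT, Tween-20, BSA). No-importin wells as positive control.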
# VDR inh: Inhibitors of the vitamin D receptor (VDR): qHTS; Vitamin D3 receptor (Homo sapiens), P11473; VDR-SRC2-3 peptide fluorescence polarization, 2 h; Potency, µM, inactives show max response, negative = inhibition, usual class: inhibitors; AID 504847, 2011; 400,000 tested, 0.93% active; note: potency is the fitted concentration of half-maximal effect; % is set by controls: 0 for no effect and ±100 for the full control effect
#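 Measured by FP: displacement of SRC2-3 coactivator peptide from VDR by library compounds, following a two-hour ambient incubation.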
# PI5P4K alpha inh: qHTS for Inhibitors of phosphatidylinositol 5-phosphate 4-kinase (PI5P4K); AID 652105, 2013; 330,000 tested, 1.2% active; max response, %; Phosphatidylinositol 5-phosphate 4-kinase type-2 alpha (Homo sapiens), P48426; PI5P4Kalpha enzyme, ADP-Glo luminescence, 60 min; stronger effect = lower value; active = max response of -50% or lower; inconclusive = between -30% and -50%; inactive = -30% or higher; note: value at the top dose of about 77 µM; % is set by controls: 0 for no effect and ±100 for the full control effect
# Target sequence (P48426 whole entry, looked up): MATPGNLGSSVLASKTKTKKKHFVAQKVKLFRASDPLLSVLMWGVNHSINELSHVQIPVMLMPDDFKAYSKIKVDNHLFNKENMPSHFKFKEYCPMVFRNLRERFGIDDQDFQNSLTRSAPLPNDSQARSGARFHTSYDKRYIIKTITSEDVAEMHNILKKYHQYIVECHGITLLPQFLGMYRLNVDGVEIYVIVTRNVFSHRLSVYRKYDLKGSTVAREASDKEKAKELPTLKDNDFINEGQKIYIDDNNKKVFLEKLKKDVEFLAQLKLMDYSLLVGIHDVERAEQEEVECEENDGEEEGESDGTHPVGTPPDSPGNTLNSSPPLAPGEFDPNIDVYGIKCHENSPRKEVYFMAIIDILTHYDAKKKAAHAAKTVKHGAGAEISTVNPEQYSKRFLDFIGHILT
#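 qHTS, 1536-well: enzyme/substrate mix, compound by pin tool, 5 microM ATP final; RT 60 min; ADP-Glo reagents 1 (45 min) then 2 (30 min); luminescence.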
# PLK1 PBD block: qHTS for Inhibitors of PLK1-PDB (polo-like kinase 1 - polo-box domain): Primary Screen; 360,000 tested, 2.8% active; Plk1 PBD binding of FITC phosphopeptide, fluorescence polarization; Potency, µM, for inactives: max response, negative = inhibition, usual class: inhibitors; note: potency is the fitted concentration of half-maximal effect; series mostly up to about 57 µM; % is set by controls: 0 for no effect and ±100 for the full control effect; nearly all actives have a fitted effect of over 65% in size
# Rango dissoc inh: qHTS Assay for Inhibitors of RanGTP induced Rango (Ran-regulated importin-beta cargo) - Importin beta complex dissociation. Potency, µM (doses to about 46.1 µM), without a hit: at the top dose activity change, negative = inhibition. 340,000 tested, 0.071% active. AID 540253, 2011. Biochemical FRET Rango-importin beta, RanGTP-induced dissociation; calls by dose curve; note: potency is the fitted concentration of half-maximal effect; % of control where 0% means no effect; nearly all actives have a fitted effect of over 45% in size
#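 Recombinant Rango FRET biosensor (EYFP–snurportin 1 IBB–cerulean CFP10) at 0.1 uM premixed with 0.25 uM importin beta in PBS, 1 mM DTT, 0.02% Tween-20, 0.1% BSA. Compound added 5 min; RanGTP-RCC1 (0.6 uM Ran, 2 mM GTP, 0.2 uM RCC1) then triggers release, read at 45 min.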
# KAT2A inh: qHTS Assay for Inhibitors of GCN5L2 | GCN5L2 HAT assay, ThioGlo1 CoA-SH fluorescence | Potency, µM (top dose mostly 58.9 µM), inactives show at the highest dose activity change, negative = inhibition, usual class: inhibitors | 390,000 tested, 0.21% active; note: potency is the fitted concentration of half-maximal effect; % is set by controls: 0 for no effect and ±100 for the full control effect
#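 Titration-based screen in which CoA formation is detected via maleimide probe ThioGlo1 (50uM) turning fluorescent on thiol reaction; substrates H3(1-25) 75uM and acetyl-CoA 70uM, GCN5L2 20nM, 20 min incubation at room temperature.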
# Starred values were filed as active, the others as inactive; ? = inconclusive; nt = no result shown; ! = a repeat was not active. Unless noted, calls come from the whole dose curve; as a rule, active = well fitted curve in the direction sought with a large enough effect; inconclusive = small, poorly fitted or top-dose-only effect, or another doubt; inactive = no such curve, though single readings can be large; an effect the other way counts as inactive or inconclusive.
SMILES,Rango complex inh,VDR inh,PI5P4K alpha inh,PLK1 PBD block,Rango dissoc inh,KAT2A inh
O=C(CCN1CCN(CCO)CC1)N1c2ccccc2Sc2ccc(C(F)(F)F)cc21,0.7%,?,-29.5,26.7µM*,0.2%,-7.7%
O=c1[nH]c(=O)n(-c2cccc(F)c2)c(O)c1/C=C1\C=Nc2ccccc21,?,5.2%,-25.6,?,-7.8%,-10.7%
CN(C)C1CSSSC1,nt,6.6%,nt,nt,nt,-33.6%
N#CC(C#N)=Cc1cc(O)c(O)c(O)c1,nt,22.4µM*,nt,nt,nt,-29.7%
CC(=O)NC1N=C(C)N(c2ccccc2)C1=O (stereo not given),-3.6%,?,0.7,26.7µM*,-12.5%,-9.9%
CCOc1cc(C=C2C(=O)NC(=S)NC2=O)ccc1O,0.5%,?,-76.8*,5.97µM*,-14.8%,nt
CCOc1cc(C=O)ccc1O,-0.4%,4.8%,0.9,1.1%,9.2%,-7.0%
COc1ccc(/C=C/C=C2C(=O)NC(=S)NC2=O)cc1,?,?,-50.2*,0.532µM*,?,nt
CCOC(=O)[C@]12Cc3cc(OC)ccc3[C@H]1N(C1CCCCC1)C(=O)c1cc(OC)ccc12,nt,nt,3.3,?,nt,nt
O=C1CCCC2C3CC(CN12)C1CCCCN1C3 (stereo not given),nt,16.4%,nt,nt,nt,-14.4%
CC1=C[C@H]2[C@]3(O)C(C=C(CO)C[C@]2(O)C1=O)[C@@H]1C(C)(C)[C@]1(O)[C@H](O)[C@H]3C (stereo not given in full),nt,4.1%,nt,nt,nt,-5.7%
CCOC(=O)[C@]12Cc3c(cc(OC)c(OC)c3OC)[C@H]1N(C(C)C)C(=O)c1ccccc12,nt,nt,-2.0,13.4µM*,nt,nt
CCOC(=O)[C@]12Cc3ccccc3[C@H]1N(C)C(=O)c1cc(OC)ccc12,nt,nt,-1.9,13.4µM*,nt,nt
CCCN(CCC)c1c([N+](=O)[O-])cc(C(F)(F)F)cc1[N+](=O)[O-],nt,11.1%,nt,nt,nt,-4.9%
CCOC(=O)[C@]12Cc3cc(C)ccc3[C@H]1N(C1CCCCC1)C(=O)c1cc(OC)ccc12,nt,nt,-10.7,2.38µM*,nt,nt
COC(=O)C1=C(c2ccc(F)cc2F)C[C@@H]2CC[C@H]1N2C(=O)NC1CCCCC1,?,-10.6%,-0.1,3.3%,?,2.9%
CC1=NNC(=O)C1C(c1ccc(F)cc1)C(C#N)C#N (stereo not given),0.1%,?,-20.2,29.9µM*,-13.9%,nt
O=C(/C=C/c1ccc(Cl)cc1)N[C@@]12CCC(=O)[C@@H]3Oc4c(O)ccc5c4[C@@]31CCN(CC1CC1)C2C5,nt,0.6%,nt,nt,nt,0.9%
C/C(=N\Nc1cccc2ccccc12)c1c(O)n(Cc2ccccc2)c(=O)[nH]c1=O,?,-15.2%,-54.5*,-15.5%,?,8.0%
O=C(O)c1ccc(-n2c(O)c(/C=C3\C=Nc4ccccc43)c(=O)[nH]c2=O)cc1,?,-16.2%,?,9.47µM*,-20.2%,-4.1%
CCOC(=O)[C@]12Cc3cc(OC)ccc3[C@H]1N(Cc1ccccc1)C(=O)c1ccccc12,1.4%,-22.6%,-1.3,-12.9%,-17.5%,nt
CCCC[C@@H](C)[C@@H](OC(=O)C[C@@H](CC(=O)O)C(=O)O)[C@H](C[C@@H](C)CCCCCC[C@@H](O)C[C@H](O)[C@H](C)N)OC(=O)C[C@@H](CC(=O)O)C(=O)O,nt,-16.9%,nt,nt,nt,38.9%
CCOC(=O)[C@]12Cc3cc(C)ccc3[C@H]1N(CCC(=O)OC)C(=O)c1cc(OC)ccc12,nt,nt,0.2,?,nt,nt

# Screening data as filed in PubChem.
